Hit rate of the full screen: of about 24,000 compounds, about 180 (0.75%) were called active. The list comes from a sample in which actives are over-represented; it also holds similar structures and randomly drawn compounds. Unmarked numbers belong to inactive results. Rule as the data show it: active = inhibition above about 30%; inconclusive = no clear call, values can overlap the other calls; inactive = below that.
Target: fMet-Leu-Phe receptor (Homo sapiens) (UniProt P21462)
Experiment: human FPR ligands by binding competition, primary screen, cell-based, FPRL1 counter-screen, flow cytometry (AID 440);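 also: 0% = buffer wells and 100% = receptor blocker peptide wells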
Details: FPR-expressing cells, fluorescent ligand binding, active compounds read high, concentration not given here

Chain of fMet-Leu-Phe receptor (Homo sapiens) (P21462 whole entry, looked up): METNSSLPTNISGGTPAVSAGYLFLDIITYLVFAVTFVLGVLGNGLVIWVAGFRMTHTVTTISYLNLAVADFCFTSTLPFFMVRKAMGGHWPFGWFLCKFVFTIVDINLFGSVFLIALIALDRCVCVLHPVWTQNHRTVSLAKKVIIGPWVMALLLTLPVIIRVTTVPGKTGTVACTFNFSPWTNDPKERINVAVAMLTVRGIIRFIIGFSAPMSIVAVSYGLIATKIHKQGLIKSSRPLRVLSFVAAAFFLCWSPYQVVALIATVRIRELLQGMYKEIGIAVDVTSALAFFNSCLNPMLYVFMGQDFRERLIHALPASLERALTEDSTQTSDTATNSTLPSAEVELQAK

SMILES	inhibition
CCCC(NC(=O)c1ccccc1)c1nc2ccccc2n1Cc1ccc(C(=O)OC)o1 (stereo not given)	24.2%
Cc1ccc2cccc(O)c2[n+]1[O-]	0.7%
O=C(O)[C@@H]1CCCN1c1ncnc2sc3c(c12)CCC3	8.1%
COc1cc2c(cc1NC(=O)CN1CCN(S(=O)(=O)c3ccc(F)cc3)CC1)oc1ccccc12	2.8%
COCCCN1C(=O)C(=O)/C(=C(/O)c2ccc3c(c2)CC(C)O3)C1c1cccnc1 (stereo not given)	33.5% (active)
O=C(CS(=O)(=O)c1cn(Cc2ccc(Cl)cc2)c2ccccc12)N1CCOCC1	15%
CCOc1ccc2c(=O)c(-c3ccc4c(c3)OCCCO4)c(C)oc2c1	-4.1%
O=C(Nc1c2c(nn1-c1ccc(F)cc1)CS(=O)C2)C12CC3CC(CC(C3)C1)C2 (stereo not given)	-5.4%
COCCOC(=O)C1=C(C)NC(=O)CC1c1cc2c(cc1Br)OCO2 (stereo not given)	-1.8%
CCCOC(=O)Nc1sc2c(c1C(=O)OCC)CCC2	-12.7%
Cc1cccc(N2C(=O)SC(N(CC(=O)O)c3cccc(C)c3)C2=O)c1 (stereo not given)	76.8% (active)
O=C1c2ccncc2C(=O)N1C1CCCCC1	0.9%
Cc1nn(C)c(C)c1S(=O)(=O)N1CCc2ccccc21	8.9%
Cc1cc(Nc2cccc(F)c2)n2ncnc2n1	-3.6%
Cc1sc(NC(=O)C2C3CCC(O3)C2C(=O)O)c(C(=O)OC(C)C)c1-c1ccc(Cl)cc1 (stereo not given)	6.3%
CCOC(=O)c1oc2c(CN3CCN(C)CC3)c(O)ccc2c(=O)c1-c1ccc(Br)cc1	-5.9%
Cc1nc2ccc(S(=O)(=O)NCC(=O)NCCN3CCCCC3C)cc2s1 (stereo not given)	-4.2%
COc1cccc(-n2cc(C(=O)O)c3ccccc3c2=O)c1	-2.1%
CSc1sc(C)cc1C1C(C#N)=C(N)N(c2cccnc2)C2=C1C(=O)CCC2 (stereo not given)	4.3%
COc1ccccc1C(=O)N1CCN=C1SCc1cccnc1	0.1%
COc1ccccc1C1/C(=C(/O)c2ccc(C)cc2)C(=O)C(=O)N1Cc1ccco1 (stereo not given)	4.3%
c1ccc(COc2nsnc2N2CCOCC2)cc1	-1.9%
COc1ccc(/C(O)=C2\C(=O)C(=O)N(Cc3ccco3)C2c2ccc(OC)cc2OC)cc1 (stereo not given)	38% (active)
O=C(Nc1ccccc1C(F)(F)F)c1cc(-c2ccc(O)cc2)on1	-2.3%

SMILES	inhibition
Cc1ccnc(N2C(=O)c3ccccc3C2Nc2ccc3c(c2)OCCO3)c1 (stereo not given)	-0.2%
Cc1cccn2c(=O)c3cc(C(=O)NCc4ccccn4)n(C)c3nc12	-5.1%
COc1ccc(/C(O)=C2/C(=O)C(=O)N(CCCN(C)C)C2c2ccccc2)cc1OC (stereo not given)	-8.5%
CCCCOc1ccc(C(=O)NCc2ccco2)cc1	0.1%
COc1ccc(CN2C(=O)CN=C2Nc2ccc(C)cc2C)cc1	6.5%
Cc1noc(C)c1S(=O)(=O)N(CC(=O)Nc1ccc2c(c1)OCCO2)c1ccc(C(C)C)cc1	0.9%
CCOc1ccc(N(CC(=O)OC)S(=O)(=O)c2c(C)noc2C)cc1	-18.8%
CCOC(=O)CN1CC23C=CC(O2)C(C(=O)Nc2ccc(F)cc2)C3C1=O (stereo not given)	-4.5%
Cc1cc(Cl)c(S(=O)(=O)Nc2ccc3c(c2)OCCO3)cc1OCC(N)=O	-7.6%
CCOC(=O)c1cc2cc(-c3c(C(=O)OCC)oc4cc(O)cc(O)c4c3=O)ccc2o1	-2.3%
CCOC(=O)Cn1c(N)c(C(=O)OC)sc1=S	1.5%
CC(C)COC(=O)C1C2C=CC3(CN(C(C)c4ccc(Br)cc4)C(=O)C13)O2 (stereo not given)	-6.6%
CCOC(=O)C1CCN(C(=O)CSc2cc(=O)n(C)c3ccccc23)CC1	-1.5%
CCOC(=O)c1ccc(-n2c(C)nc3c(cnn3-c3ccccc3C)c2=O)cc1	-9.5%
c1ccc(Cc2nn3c(Cn4cnc5ccccc54)nnc3s2)cc1	4.2%
CCn1ncc(C2=NOC(C(=O)Nc3ccccc3C(=O)OC)C2)c1C (stereo not given)	5.9%
CC(=O)Nc1cc(C(=O)O)ccc1S(=O)(=O)c1ccc(Cl)cc1	-2.3%
Cc1cc(Nc2ccc(Br)cc2F)n2ncnc2n1	-4.7%
CCOC(=O)Cn1c2c(c(-c3ccccc3OC)cc1=O)CCCC2	10.1%
COc1cc(C2C(C(=O)Nc3ccc(F)cc3)=C(C)Nc3nc(CCCO)nn32)cc(OC)c1OC (stereo not given)	-4.8%
COCCNC(=O)Cn1cc2c(n1)CCCCC2	-5.5%
Cc1cc(C)cc(N(CC(=O)NCC2CCCO2)S(=O)(=O)c2c(C)noc2C)c1 (stereo not given)	3.2%
CCOC(=O)Cn1c(CN(Cc2ccccc2)Cc2ccccc2)nc2c1c(=O)[nH]c(=O)n2C	-0.1%
O=C(CN1CCN(c2ncc(C(F)(F)F)cc2Cl)CC1)Nc1ccc2c(c1)OCO2	-4.3%

SMILES	inhibition
CCn1ncc(C2=NOC(C(=O)N3CCN(c4ccccc4)CC3)C2)c1C (stereo not given)	-5.6%
COc1cc(C2C(C(=O)Nc3ccccc3OC)=C(C)Nc3ncnn32)ccc1O (stereo not given)	-6.4%
CCOc1ccc(N(CC(=O)NCc2ccc(OC)cc2)S(=O)(=O)c2c(C)noc2C)cc1	-3.8%
Cc1ccc2nc(NC(=O)C3CCN(S(=O)(=O)c4ccc5c(c4)oc(=O)n5C)CC3)sc2c1	-18.8%
CC1Cc2cc(/C(O)=C3\C(=O)C(=O)N(CCN4CCOCC4)C3c3ccccc3F)ccc2O1 (stereo not given)	18.6%
COC(=O)c1ccc(CSc2ccccc2C)o1	0.5%
O=C(O)Cc1ccc(NC(=O)C2CCCCC2C(=O)O)cc1 (stereo not given)	-9.4%
CCCn1nnc2sc3c(c2c1=O)CCC(C)C3 (stereo not given)	0.2%
Cc1nc(C)c(C(=O)Nc2cccc(C)c2C)o1	3%
COc1ccccc1CNC(=O)CCn1c(=O)sc2ccccc21	1.8%
CCOC(=O)c1ccn(-c2nc(-c3ccco3)cc(C(F)(F)F)n2)n1	5.4%
CCN1CCN(Cc2c(O)ccc3c(=O)c(-c4ccc(OC)c(OC)c4)c(C(F)(F)F)oc23)CC1	-8.1%
COc1cc(C2C(C(=O)c3sc(C)nc3C)=C(O)C(=O)N2CCN(C)C)cc(OC)c1OC (stereo not given)	3.4%
CCOC(=O)c1cc(NC(=O)SCC(=O)O)c(C)nc1C	3.8%
CCCOc1ccc(C2c3c(oc4cc(C)c(C)cc4c3=O)C(=O)N2CCCN2CCOCC2)cc1 (stereo not given)	5.8%
CCN(CC)CCNC(=O)Cn1cnc2sc(C)c(S(=O)(=O)N3CCOCC3)c2c1=O	-9.4%
CC(C)OC(=O)c1cc(NC(=O)C2C3CCC(O3)C2C(=O)O)cc(C(=O)OC(C)C)c1 (stereo not given)	39.8% (active)
COc1ccc(Cn2nnc3c(=O)[nH]c(C4CCN(C(=O)c5ccccc5Cl)CC4)nc32)cc1	-0.8%
COC(=O)c1cc(S(=O)(=O)NC2CCN(Cc3ccccc3)CC2)cn1C	-4.4%
C/C(CC(O)(/C=N/O)c1ccccc1)=N\O (stereo not given)	7.2%
O=C(O)CC(c1ccccc1)n1cnnn1 (stereo not given)	-4.6%
O=C(C1=C(O)C(=O)N(Cc2ccccc2)C1c1cccnc1)c1ccco1 (stereo not given)	36% (active)
CC1(C)C(=O)Nc2ccccc2N1C(=O)COC(=O)Cn1cnc2ccccc2c1=O	-1.5%
COc1ccc(-c2nc(CS(=O)CC(=O)NCc3cccnc3)c(C)o2)cc1OC (stereo not given)	7.2%

SMILES	inhibition
CC1=C(C(=O)OCc2ccccc2)C(c2ccco2)n2ncnc2N1 (stereo not given)	-4.9%
O=C(CN1C(=O)C2C3C=CC(C3)C2C1=O)NCC1COc2ccccc2O1 (stereo not given)	-0.7%
O=c1c(-c2ccc3c(c2)OCCO3)c(C(F)(F)F)oc2cc(O)cc(O)c12	-6.7%
CCCC(=O)Nc1nnc(CC(=O)OCC)s1	9.1%
S=C1SCN(CCN2CCOCC2)CN1Cc1ccccc1	-1.1%
Cc1cc(C)c(C#N)c(SCc2[nH]nc3c2C(c2ccccc2)C(C#N)=C(N)O3)n1 (stereo not given)	-6.4%
COc1ccc(-c2ccc(Nc3ccc(S(=O)(=O)N4CCCC4)cc3)nn2)cc1OC	-6.4%
CCCCOCCCNC(=O)c1ccccc1OCC	1.4%
O=C(Nc1ccccc1)N(Cc1cccnc1)Cc1ccco1	4.3%
O=C(NCCCN1CCN(C2CCCCC2)CC1)Nc1ccccc1C(F)(F)F	1.3%
COc1ccc(CC(NC(C)=O)C(=O)NC2CCN(C(=O)Nc3ccc(C#N)cc3)CC2)cc1OC (stereo not given)	13.5%
COc1ccccc1Cn1c(=S)[nH]c2cc(C(=O)N3CCN(C)CC3)ccc2c1=O	-4%
CCOC(=O)C1(C(F)(F)F)N=C(N(C)C)OC(N(C)C)=N1	-1.4%
CCOc1ccc(NC(=O)CCS(=O)(=O)c2cccc3nsnc23)cc1	7.6%
Cc1ccc(C)c(N(CC(=O)NCc2ccco2)C(=O)CCC(=O)Nc2ccccn2)c1	19%
CCCCCCn1c(CN2CCCCC2)nc2c1c(=O)n(C)c(=O)n2C	-5.5%
C=CCn1c(SCC(=O)NC23CC4CC(CC(C4)C2)C3)nc(O)cc1=O	3.3%
CCOC(=O)c1nnn(-c2nc(OC)nc(N(C)C)n2)c1-c1ccccc1	-0.2%
CCOC(=O)c1sc(=S)n(-c2cccc(OC)c2)c1N	11%
Clc1ccc(Cc2nn3c(-c4ccncc4)nnc3s2)cc1	46.7% (active)
CCCCc1nc2c(=O)[nH]c3ccccc3c2o1	-2.1%
O=C(CCN1C(=O)c2ccccc2C1=O)NCCN1CCOCC1	-4.5%
CCOc1ccc(CCNC(=O)C2CCN(c3ccc(N4CCOCC4)nn3)CC2)cc1OCC	-8.8%

— PubChem BioAssay AID440 (NMMLSC, 2006)
